Screens: PubChem BioAssay, National Center for Advancing Translational Sciences (NCATS)
Rows were chosen to be rich in hits. Some 7.9% of all compounds tested hit in one or more screens of this group.
Lassa entry inh – inhibitors of Lassa virus binding or cell entry | Potency, µM (titrated, usually from 37.9 µM), for the others: at the top dose activity change, negative = inhibition, usual class: inhibitors | AID 540256 | hit rate 1.2% among 300,000 | Lassa virus pseudotype entry inhibition, cell reporter; calls by dose curve; tested in HEK293 cells; further: potency means the concentration at half of the fitted maximal effect; nearly all actives have a fitted effect of over 50% in size
HCMV inh – human cytomegalovirus inhibition; HFF cells, HCMV-luciferase reporter, 72 h; stronger effect = lower value; activity change, negative = inhibition, % at 57.5 µM; hit rate 4.5% among 410,000; in the data active means activity change below about -60%; inconclusive means no clear call, values can overlap the other calls; inactive means above about -39%
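Cell-based, HFFs, 1000 cells/well, 16 h 37C; cpds in DMSO + HCMV-luc, MOI 1 PFU/cell; 72 h 37C; OneGlo luminescence after 5 min RT; norm. to buffer vs Salinomycin 10uM.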
Marburg entry inh – inhibitors of Marburg virus binding or cell entry. Marburg virus pseudotyped entry inhibition, cell reporter. Potency, µM (doses to about 37.8 µM), without a hit: at the top dose activity change, negative = inhibition, hits mostly inhibitors. hit rate 1.8% among 300,000; calls by dose curve; tested in HEK293 cells; further: potency means the concentration at half of the fitted maximal effect
HCV inhibitor – blocks hepatitis C virus; Potency, µM (series often up to 41.8 µM), for the others: top-dose activity change, negative = inhibition, hits mostly inhibitors; Huh7.5.1 HCVcc-Cre infection, luciferase reporter, 44 h; hit rate 3.4% among 340,000; AID 651820; active means well fitted inhibition curve with a large enough effect; inconclusive means small, poorly fitted or top-dose-only effect, or another doubt; inactive means no such curve, though single readings can be large or run the other way; further: potency means the concentration at half of the fitted maximal effect
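Whole-lifecycle infectious HCVcc-Cre system; cells 1,000/well, compound then virus (~0.5 moi) added 4 h after plating, 44 h culture. Luciferase read 15 sec following 15 min substrate incubation, room temp.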
FMDV inh – blocks foot and mouth disease virus | FMDV antiviral cell-based qHTS | Potency, µM (highest dose often 57.9 µM), without a hit: top-dose activity change, negative = inhibition, most hits filed as inhibitors | hit rate 1.2% among 410,000 | AID 1159524; calls by dose curve; tested in HEK293T cells; further: read-out not given here; potency means the concentration at half of the fitted maximal effect; nearly all actives have a fitted effect of over 45% in size
* hit, by the source's call; ? = inconclusive; . = no result shown; [ ] = dose if it differs, or a comment. On the % scale 0 is the no-effect control and ±100 the full control effect.

SMILES | Lassa entry inh | HCMV inh | Marburg entry inh | HCV inhibitor | FMDV inh
CCOc1ccc(N(CC(=O)NC(C(C)C)C(C)C)S(=O)(=O)c2ccc(OC)c(OC)c2)cc1 | . | -12 | . | 10µM* | -8%
COc1ccccc1/C=C/C(=O)N1CCc2cc(OC)c(OC)cc2C1C (configuration not stated) | ? | -20 | ? | 22µM* | -7%
O=C(CNC(=S)N(Cc1ccccc1)Cc1ccccc1F)NCc1ccccc1 | ? | ? | ? | -10% | 33%
Cc1ccc(/C=C2\SC(=S)N(CCCC(=O)Nc3ccccn3)C2=O)cc1 | 2.2µM* | -104* | ? | ? | ?
Fc1cccc(-c2cc3cnc(Nc4cccc(C(F)(F)F)c4)cc3[nH]2)c1 | . | -37 | . | . | .
Cc1sc2ncnc(NCc3cccnc3)c2c1C | 0%[46.1 µM] | -61* | -17%[46.1 µM] | ? | -16%
NC(=O)N/N=C/c1ccc(-c2ccc([N+](=O)[O-])cc2)o1 | . | 3 | 0% | 10% | 38%
O=C(Nc1ccc(Cl)cc1)Nc1cc([N+](=O)[O-])ccc1F | -3% | -79* | 2% | -2% | -9%
O=c1[nH]c(=O)n(C2CC(O)C(CO)O2)cc1I (configuration not stated) | 19%[46.1 µM] | -6 | 19% | 16% | -2%
Cn1c(=O)[nH]c(=O)c2c1nc(N1CCCCC1)n2CCCSc1nc2ccccc2s1 | ? | -28 | ? | 10µM* | ?
COc1cc(OC)cc(N(C(=O)C2COc3ccccc3O2)C(C(=O)NC2CCCCC2)c2ccc(O)cc2)c1 (configuration not stated) | ? | -77* | ? | ? | 0%
COc1ccc(-c2csc(NC3OC(=O)c4c3ccc(OC)c4OC)n2)cc1OC (configuration not stated) | -11% | -98* | ? | -77% | ?
COc1cccc(NC(=S)N(Cc2ccccn2)Cc2ccccc2Cl)c1 | ? | -60* | ? | ? | 23%
Cc1cc(O)cc2c1C1CCC3(C)C(=O)CCC3C1C=C2 (configuration not stated) | 2%[46.1 µM] | -97* | ? | -17% | 22%
CCOc1nc(NCc2ccco2)nc(Nc2ccccc2F)n1 | 10% | 66 | ? | -14% | 46%
Cc1ccccc1Nc1ccc2nonc2c1[N+](=O)[O-] | . | -32 | . | -1% | 0%
CN1CCN(c2ncnc3ccc(-c4cccnc4)cc23)CC1 | . | . | . | . | -10%
Cc1cccc(OCC(=O)Nc2ccc(Cl)c(-c3nc4ncccc4o3)c2)c1C | ? | -23 | -8%[46.1 µM] | . | -25%
CCOC(=O)c1c(NC(=O)C[n+]2ccc(Cc3ccccc3)cc2)sc(C)c1C | -21%[46.1 µM] | -38 | ? | 1.3µM* | -27%
CCc1ccc(-n2nc(C)c3c2NC(=O)CSC3c2ccc(OC)cc2OC)cc1 (configuration not stated) | -18%[46.1 µM] | -67* | ? | . | -23%
COc1ccccc1NS(=O)(=O)c1cccc(NC(=O)c2nn(C)c(=O)c3ccccc23)c1 | . | 33 | . | ? | -10%
Cc1nc(NC(=O)c2ccco2)sc1-c1csc(Nc2ccc(Cl)cc2)n1 | . | ? | . | 2.5µM* | 0%
COc1ccc(-c2[nH]ncc2-c2ccc3c(c2)OCCO3)c(O)c1 | ? | -82* | -14%[46.1 µM] | ? | ?
Cc1ccc2nc(-c3ccccn3)c(NC3CCCC3)n2c1 | ? | -66* | ? | ? | -6%
CCOC(=O)[C@H]1[C@H]2COc3cc(OC)ccc3[C@@H]2N2C(=O)[C@@H](CO)NC(=O)[C@@]12C | . | . | . | 8% | .
SMILES | Lassa entry inh | HCMV inh | Marburg entry inh | HCV inhibitor | FMDV inh
C=C1C(=O)CC2=C1[C@](Cc1ccc(F)cc1)(C(=O)OC)N(C(=O)c1ccccc1)C2 | . | -9 | . | . | ?
Cc1ccc(CS(=O)Cc2ccc(C(=O)NCc3cccs3)o2)cc1 (configuration not stated) | . | 10 | . | -9% | 18%
O=C(NCCN1CCOCC1)c1ccc(Cl)c(Cl)c1 | -8%[46.1 µM] | 28 | 30%[46.1 µM] | 9% | -6%
CC1CCCN(CC(O)COC(c2ccccc2)c2ccccc2)C1 (configuration not stated) | ? | -28 | 4µM* | ? | 1%
COc1ccc(-n2nc(C(=O)NCC(=O)NC3CCCC(C)C3C)c3ccccc3c2=O)c(OC)c1 (configuration not stated) | ? | -61* | -14%[46.1 µM] | -14% | -17%
O=c1cccc2c1c1cc[nH]c3ccc(=O)n2c31 | . | -70* | . | ? | -22%
CCOC(=O)c1cccn1C1C(=O)N(Cc2ccc(Cl)nc2)c2ccc(Cl)cc21 (configuration not stated) | . | -27 | . | . | .
CC(=O)Nc1ccc(S(=O)(=O)NC2(C(F)(F)F)C(=O)Nc3c2c(=O)[nH]c(=O)n3-c2ccc(C)cc2)cc1 (configuration not stated) | -6%[46.1 µM] | 2 | -4%[46.1 µM] | . | -10%
COc1cccc(C(=O)c2cn(CC(=O)NCc3ccccc3)c3nc(C)ccc3c2=O)c1 | -1%[46.1 µM] | -25 | . | . | 23%
O=C(Nc1ccccc1)c1ccc(Cl)c(S(=O)(=O)Nc2ccccc2)c1 | -18%[46.1 µM] | 33 | ? | . | 69%
CCOC(=O)C1C(=O)C=C(c2ccc([N+](=O)[O-])cc2)CC1c1ccccc1 (configuration not stated) | ? | 10 | ? | ? | ?
O=C(CCc1ccccc1)NCc1ccc2c(c1)CCN2C(=O)c1ccc(Cl)cc1 | 15%[46.1 µM] | 26 | . | . | -3%
CC1CC1C(=O)Nc1cc(S(=O)(=O)N2CCOCC2)ccc1N1CCCC1 (configuration not stated) | -4% | ? | -1%[46.1 µM] | 10µM* | -7%
CCOc1cc(CN2CCC(CO)(Cc3cccc(C(F)(F)F)c3)CC2)ccc1OC | -22%[46.1 µM] | -26 | 4.5µM* | ? | -6%
COc1ccc(N2C(=O)[C@@H]3C[C@H]2CN3Cc2cccn2-c2ccc(Cl)cn2)c(C)c1 | . | . | . | . | 0%
COc1ccccc1/C=C/C(=O)N1CCOCC1 | ? | -72* | 3% | 4% | 1%
Cc1ccccc1NC(=O)CSc1nc2ccc(NC(=O)c3ccco3)cc2s1 | -4%[46.1 µM] | -25 | -1%[46.1 µM] | . | ?
CC(C)C[C@H]1COc2c(Cl)cccc2S(=O)(=O)N1Cc1ccc(Cl)cc1 | -14%[46.1 µM] | . | . | . | .
Cc1ccc(Nc2nc(N3CCOCC3)nc(N3CCOCC3)n2)cc1 | -37% | -65* | 1.2µM* | ? | -1%
CSc1ncc(C(=O)N2CCN(c3cccc(Cl)c3)CC2)c(C)n1 | 8%[46.1 µM] | -14 | . | . | -6%
CCCC(C)NC(=O)COC(=O)c1cc(Br)c(Br)s1 (configuration not stated) | 3% | 18 | -18%[46.1 µM] | 12% | -13%
CCCC(=O)N1c2nc(C(C)C)nn2C2(CCCCC2)[C@@H]2CCCC[C@@H]21 | 19%[46.1 µM] | -75* | -16%[46.1 µM] | . | -6%
Nc1cc(S(=O)(=O)c2ccc(N3CCCCC3)c(N)c2)ccc1N1CCCCC1 | . | ? | . | . | -21%
